From PubChem BioAssay AID1159580 (chemical genetic matrix, 2015)
“And” between values parts separate entries of the source, which are not always exact repeats. Equal values may be shown once. About 2,000 (36%) of roughly 5,500 compounds were called active. Inconclusive results (about 18%) are left out. No stated cut-off is given here; in the data, active means normalized growth mostly below about 0.91 (no sharp cut-off); inconclusive means no clear call, values can overlap the other calls; inactive means mostly above about 0.92. Some of the results follow.

Assay: chemical genetic growth profiling, strain panel (AID 1159580);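 further: tested at 20 µM; growth read once vehicle control cultures reached saturation at 30 °C; 1 = growth at the plate median or of vehicle wells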
Conditions: S. cerevisiae deletion strains, growth OD

Measured: normalized growth

O=C1c2ccccc2C(=O)C1c1ccccc1
inactive: locus YAL013W, strain DEP1, stronger effect = lower value 0.975 | locus YAL021C, strain ccr4, stronger effect = lower value 1.01 | locus YAL026C, strain drs2, stronger effect = lower value 1 | locus YAL030W, strain snc1, stronger effect = lower value 1 | locus YBL061C, strain skt5, stronger effect = lower value 0.998 | locus YBR009C, strain hhf1, stronger effect = lower value 1.01 | locus YBR021W, strain FUR4, stronger effect = lower value 1 | locus YBR023C, strain chs3, stronger effect = lower value 1 | locus YBR171W, strain sec66, stronger effect = lower value 0.957 | locus YBR229C, strain ROT2, stronger effect = lower value 1 and 0.94 | locus YBR231C, strain swc5, stronger effect = lower value 1.01 | locus YBR279W, strain paf1, stronger effect = lower value 0.993 | locus YCL011C, strain gbp2, stronger effect = lower value 1 | locus YCL016C, strain dcc1, stronger effect = lower value 1.01 | locus YCL029C, strain bik1, stronger effect = lower value 1.01 | locus YCL061C, strain MRC1, stronger effect = lower value 1 and 0.995 | locus YCL069W, strain vba3, stronger effect = lower value 0.995 | locus YCR088W, strain abp1, stronger effect = lower value 0.988 | locus YDL005C, strain med2, stronger effect = lower value 1 | locus YDL035C, strain GPR1, stronger effect = lower value 1.01 | locus YDL040C, strain nat1, stronger effect = lower value 1 | locus YDL074C, strain BRE1, stronger effect = lower value 1 | locus YDL101C, strain DUN1, stronger effect = lower value 1.01 and 0.909 | locus YDL134C, strain PPH21, stronger effect = lower value 1.01 | locus YDL185W, strain tfp1, stronger effect = lower value 0.991 | locus YDL192W, strain arf1, stronger effect = lower value 1.01 | locus YDR001C, strain nth1, stronger effect = lower value 0.981 | locus YDR069C, strain doa4, stronger effect = lower value 0.996 | locus YDR101C, strain arx1, stronger effect = lower value 1 | locus YDR137W, strain rgp1, stronger effect = lower value 0.995 | locus YDR150W, strain NUM1, stronger effect = lower value 0.998 and 1.01 | locus YDR159W, strain sac3, stronger effect = lower value 1.01 | locus YDR162C, strain NBP2, stronger effect = lower value 0.995 | locus YDR195W, strain ref2 0.997 | locus YDR297W, strain sur2, stronger effect = lower value 0.993 | locus YDR318W, strain mcm21, stronger effect = lower value 1.01 | locus YDR334W, strain swr1, stronger effect = lower value 0.996 | locus YDR335W, strain msn5, stronger effect = lower value 0.995 | locus YDR388W, stronger effect = lower value 1.02 | locus YDR392W, strain spt3, stronger effect = lower value 0.918 | locus YDR502C, strain sam2, stronger effect = lower value 1 | locus YEL003W, strain gim4, stronger effect = lower value 0.991 | locus YEL037C, strain rad23, stronger effect = lower value 0.992 | locus YEL061C, strain CIN8 (second series), stronger effect = lower value 0.986 | locus YEL061C, strain CIN8, stronger effect = lower value 0.998 and 0.977 | locus YER015W, strain faa2, stronger effect = lower value 1.01 | locus YER016W, strain bim1, stronger effect = lower value 1 | locus YER110C, stronger effect = lower value 1.01 | locus YER111C, strain swi4, stronger effect = lower value 0.999 | locus YER155C, strain BEM2 (second series), stronger effect = lower value 1 | locus YER155C, strain BEM2, stronger effect = lower value 0.989 | locus YER167W, strain BCK2, stronger effect = lower value 0.997 | locus YFR010W, strain ubp6, stronger effect = lower value 1 | locus YGL078C, strain dbp3, stronger effect = lower value 0.99 | locus YGL086W, strain mad1, stronger effect = lower value 0.997 | locus YGL167C, strain pmr1, stronger effect = lower value 1 | locus YGL173C, strain kem1, stronger effect = lower value 1.02 | locus YGL227W, strain vid30, stronger effect = lower value 0.978 | locus YGL240W, strain doc1, stronger effect = lower value 1.01 | locus YGL248W, strain PDE1, stronger effect = lower value 1 | locus YGL253W, strain hxk2, stronger effect = lower value 0.998 | locus YGR078C, strain PAC10, stronger effect = lower value 0.942 | locus YGR135W, strain pre9, stronger effect = lower value 1.01 | locus YGR229C, strain SMI1, stronger effect = lower value 1.01 and 1.05 | locus YGR252W, strain gcn5, stronger effect = lower value 0.998 | locus YHR013C, strain ard1, stronger effect = lower value 0.974 | locus YHR027C, strain rpn1, stronger effect = lower value 0.997 | locus YHR030C, strain SLT2, stronger effect = lower value 1 and 0.957 and 0.982 | locus YHR079C, strain IRE1 (second series), stronger effect = lower value 1.01 | locus YHR079C, strain IRE1, stronger effect = lower value 0.95 | locus YHR087W, strain rtc3, stronger effect = lower value 0.923 | locus YHR094C, strain hxt1, stronger effect = lower value 1.01 | locus YHR129C, strain ARP1, stronger effect = lower value 0.992 | locus YHR142W, strain chs7, stronger effect = lower value 1 | locus YHR200W, strain rpn10, stronger effect = lower value 1.01 | locus YIL066C, strain RNR3, stronger effect = lower value 1.01 | locus YIL073C, strain SPO22, stronger effect = lower value 1.03 | locus YIL125W, strain kgd1, stronger effect = lower value 0.989 | locus YIR030C, strain dcg1, stronger effect = lower value 1 | locus YJL092W, strain hpr5, stronger effect = lower value 0.983 | locus YJL095W, strain BCK1 (second series), stronger effect = lower value 1 | locus YJL095W, strain BCK1, stronger effect = lower value 0.984 and 0.97 | locus YJL115W, strain asf1, stronger effect = lower value 0.99 | locus YJL129C, strain trk1, stronger effect = lower value 0.978 | locus YJL134W, strain LCB3, stronger effect = lower value 0.993 | locus YJL154C, strain vps35, stronger effect = lower value 0.991 | locus YJL164C, strain tpk1, stronger effect = lower value 1 | locus YJL166W, strain qcr8, stronger effect = lower value 1.01 | locus YJL168C, strain set2, stronger effect = lower value 1.01 | locus YJL187C, strain SWE1 (second series), stronger effect = lower value 1 | locus YJL187C, strain SWE1, stronger effect = lower value 1 | locus YJR043C, strain POL32, stronger effect = lower value 1.01 and 0.982 | locus YJR066W, strain TOR1, stronger effect = lower value 0.92 | locus YJR075W, strain HOC1, stronger effect = lower value 1.01 and 0.971 | locus YKL009W, strain mrt4, stronger effect = lower value 0.974 | locus YKL068W, stronger effect = lower value 0.989
